Laboratory results published in PubChem BioAssay (NCI).
About 79,000 compounds went through this panel and 15% of them were active in at least one assay; those are over-represented in the sample as a whole. Unmarked numbers belong to inactive results. The source made the active and inactive calls. No stated cut-off is given here; in the data, active means growth inhibition above about 70%; inactive means the rest.

Assays:
[1] = NCI Yeast Anticancer Drug Screen. Data for the rad50 strain (AID 155);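 further: 0% = growth of vehicle-only cultures of the same strain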; details: S. cerevisiae rad50 strain growth inhibition; at 50.0 µM; hits give high values
Summary of the method: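 Yeast carrying a defined DNA repair defect were exposed to test compounds, and growth was compared with vehicle-treated controls to give percent inhibition.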

[2] = NCI Yeast Anticancer Drug Screen. Data for the mec2-1 strain (AID 157); details: S. cerevisiae mec2-1 strain, at 50.0 µM, hits give high values
Summary of the method: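 Each compound was tested on mec2-1 yeast, a strain altered in DNA damage repair or cell cycle control. Growth inhibition is reported relative to vehicle.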

[3] = NCI Yeast Anticancer Drug Screen. Data for the sgs1 mgt1 strain (AID 161);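 further: 0% = growth of cultures given vehicle only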; details: S. cerevisiae sgs1 mgt1 strain, at 50.0 µM, hits give high values
Summary of the method: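 Test agents were incubated with a DNA-repair-mutant yeast strain. Growth was then read and compared against vehicle-treated controls.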

[4] = NCI Yeast Anticancer Drug Screen. Data for the cln2 rad14 strain (AID 165);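 further: 0% = growth equal to vehicle treated cultures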; details: S. cerevisiae cln2 rad14 strain, at 50.0 µM, hits give high values
Summary of the method: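 Test compounds were added to cln2 rad14 yeast cultures; inhibition of growth was then determined by comparison with vehicle treatment.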

[5] = NCI Yeast Anticancer Drug Screen. Data for the bub3 strain (AID 167); details: S. cerevisiae bub3 mutant strain, at 50.0 µM, hits give high values
Summary of the method: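 Compounds were applied to a genetically altered yeast strain carrying a cell-cycle control defect. Growth inhibition was scored against vehicle-treated controls.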

[6] = NCI Yeast Anticancer Drug Screen. Data for the mlh1 rad18 strain (AID 175); details: S. cerevisiae mlh1 rad18 strain growth inhibition; at 50.0 µM; hits give high values
Summary of the method: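 Inhibition values reflect reduced growth of mutant yeast versus vehicle-treated controls following compound exposure; the mutations affect DNA damage repair.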

Row | SMILES | growth inhibition [1] | growth inhibition [2] | growth inhibition [3] | growth inhibition [4] | growth inhibition [5] | growth inhibition [6]
1 | O=c1[nH]c(=O)c2[nH]cnc2[nH]1 | 8.05% | -6% | 5.9% | 2.55% | 9.9% | 9.75%
2 | O=C(Nc1ccccc1)Nc1ccc(-c2ccccc2)cc1 | 13.7% | 14.1% | 13.1% | 5.7% | 37.6% | 3.5%
3 | Nc1ccc2c(c1)C1Oc3ccccc3CC1CO2 (stereo unspecified) | 33% | 6.55% | 20.1% | 8.05% | 12.8% | 47.2%
4 | CCCCCCCCCCCCCCCCCCCCCCCCCC(=O)O | 30.4% | -20.2% | 32.5% | 4.5% | 23.9% | 4.95%
5 | CCN(CC)CCNc1ccc(OC)c2sc3ccccc3c(=O)c12 | 53.6% | 25.4% | 20.9% | -7.85% | 40.4% | 24.6%
6 | O=C(O)c1c(CC(Cc2ccc3c(c2)CCCC3)C(=O)O)ccc2c1CCCC2 (stereo unspecified) | 46.3% | 23.6% | 9.8% | 11.8% | 40.9% | 56.7%
7 | CCNC(=O)NS(=O)(=O)c1ccc(Sc2ccc(Cl)cc2)nc1 | -5.8% | -2.95% | -7.5% | -5.7% | -0.55% | -0.4%
8 | CCCn1cnc2c(SCC(=O)O)nc(N)nc21 | -33.3% | -18.9% | -24.4% | -26.1% | -22.1% | -8.9%
9 | O=C(c1ccccc1)C1C(C(=O)c2ccccc2)C1c1ccccc1 (stereo unspecified) | -11.3% | -4.45% | 21.3% | 3.4% | 31.3% | -16.1%
10 | Cn1c2nc(=O)n(-c3ccccc3)c(=O)c-2nc2c1CCCC2 | -4.95% | -10.7% | 1.55% | -6.45% | 3.9% | -60.7%
11 | O=S1(=O)C(Cl)=C(O)c2ccccc21 | 13.4% | 6.5% | -2.05% | -22.6% | -7.7% | 11.4%
12 | O=C1NCCN(CCc2ccccc2)C1c1ccccc1 (stereo unspecified) | -9.6% | 0.95% | -8.85% | -31.9% | 15% | -6.05%
13 | OC(c1ccc(Cl)cc1)c1nc2ccccc2[nH]1 (stereo unspecified) | 40.8% | 18.4% | 35.5% | 15.9% | 19.1% | 33.5%
14 | NC(N)=NS(=O)(=O)c1ccc(N=Cc2c3ccccc3nc3ccccc23)cc1 | 98.7% (active) | 99.3% (active) | 99.2% (active) | 98.8% (active) | 96% (active) | 98.8% (active)
15 | NNCCSC1CCCCC1 | 8.9% | 22.1% | 15.3% | -63.1% | -17% | 2.8%
16 | O=C(NC1CC12c1ccccc1-c1ccccc12)Oc1ccc2ccccc2c1 (stereo unspecified) | 68.4% | 18.8% | 60.9% | 45.8% | 55.2% | 57.4%
17 | COc1nc(N=P(c2ccccc2)(c2ccccc2)c2ccccc2)cc(=O)[nH]1 | 4.3% | 1.6% | 26.9% | 27.7% | 21.9% | 4.65%
18 | C#CN1C(=O)c2c(c(-c3ccccc3)c(-c3ccc(Oc4ccc(-c5c(-c6ccccc6)c6c(c(-c7ccccc7)c5-c5ccccc5)C(=O)N(C#C)C6=O)cc4)cc3)c(-c3ccccc3)c2-c2ccccc2)C1=O | 7.25% | 10.1% | 1.9% | 10.3% | 1.4% | 15.2%
19 | COc1cc(C2NC(=O)C(C)(C)O2)cc(OC)c1OC (stereo unspecified) | -2.05% | -9.85% | -8.75% | -17.8% | 4.8% | -37%
20 | CC1(C)CC(C(N)=O)C(C)(C)N1O (stereo unspecified) | 13% | 7.55% | 23.6% | 17.9% | 23.8% | 7.1%
21 | O=[N+]([O-])c1ccc2c(Cl)[nH]nc2c1 | 35.1% | 27.6% | 29.8% | 30.8% | 39% | 23.9%

Row | SMILES | growth inhibition [1] | growth inhibition [2] | growth inhibition [3] | growth inhibition [4] | growth inhibition [5] | growth inhibition [6]
22 | NC(=S)N/C=C\c1nc2ccccc2[nH]c1=O | -34.4% | -18.6% | -39.1% | -21.8% | -12.1% | -15.4%
23 | CC(=O)C[n+]1ccccc1Oc1ccccc1 | 5.9% | 4.15% | 4.25% | 11.2% | 12.8% | 3.75%
24 | COc1ccc(N=Nc2c(C)nc(N)nc2C)cc1 | 2.1% | 18% | 8.05% | -26.8% | -14.3% | 12.6%
25 | O=C(n1[nH]c(=O)n(-c2ccc([N+](=O)[O-])cc2)c1=O)C(Cl)(Cl)Cl | 7.9% | -15.3% | 22.5% | 7.6% | 12.7% | -28.9%
26 | CN=C(Nc1cccc(C(F)(F)F)c1)SCc1ccc(N=C=S)cc1 | 9.7% | 28.3% | 60% | 10.2% | 38.8% | 38.5%
27 | CCOC(=O)/C(C#N)=C/c1ccnc2ccccc12 | -39.7% | -46.5% | -30.8% | -45.4% | -29.1% | -23.1%
28 | O=C(Nc1c(Cl)c(Cl)c2c(c1Cl)Cc1cc(Cl)ccc1-2)C(Cl)Cl | 36.9% | 10.7% | 1.5% | 26.1% | 3.85% | 25.4%
29 | O=C(/C=C/c1ccsc1)c1ccsc1 | -38.9% | -51.9% | -22.9% | 3.6% | 9.5% | -3.05%
30 | ClC12CCC(Cl)(CC1)CC2 | 10.5% | 0.65% | -3.95% | -50.6% | -10.7% | -7.95%
31 | CCCCCCCCOC1OC(COC(C)=O)C(OC(C)=O)C(OC(C)=O)C1OC(C)=O (stereo unspecified) | -3% | 3.75% | -4.45% | 6.75% | -35.5% | -6.95%
32 | C=CCN=C(N)SCCN(CCSC(N)=NCC=C)C(N)=O | 36.1% | 10.7% | 36.2% | 34.2% | 4.05% | 13.1%
33 | Clc1cccc(CC(Br)Br)c1 | 14.8% | 4.45% | 6.75% | 23% | -4.65% | 14.5%
34 | CCN(CC)C(=O)CNC(=O)C(c1ccccc1)c1ccccc1 | 4.25% | -6.2% | 1.4% | -9.7% | 6.35% | -8.05%
35 | CS(=O)(=O)OCCC(O)COS(C)(=O)=O (stereo unspecified) | -7.55% | -7.25% | 9.45% | -55% | -12.5% | 4.1%
36 | CN(C(=O)C(Cl)Cl)c1ccc(-c2csc(Cc3ccccc3)n2)cc1 | 38.7% | 6.3% | 1.05% | 7.05% | 34.8% | 28.2%
37 | CC(=O)Nc1c(I)c(C(=O)NC2C(O)OC(CO)C(O)C2O)c(I)c(N(C)C(C)=O)c1I (stereo unspecified) | -27.2% | 4.55% | -14.2% | -21.6% | -21.5% | -38%
38 | CSc1nc(=S)c2[nH]c(Cl)nc2[nH]1 | -1.8% | 0.4% | -6.9% | -15.2% | 16.4% | 0.25%
39 | CC1(CCl)C(=O)C=Cc2ccccc21 (stereo unspecified) | 6.45% | 0.7% | -5.1% | -6.8% | 5.3% | -3.45%
40 | Cc1ccc(Cl)cc1NC(=O)C(Br)C(Br)C(=O)O (stereo unspecified) | 93.2% (active) | 99.4% (active) | 99.5% (active) | 90.2% (active) | 99% (active) | 98.8% (active)
41 | O=C(Nc1ccccc1Cl)Oc1ccc(Cl)cc1Cl | 3.5% | 20.1% | 7.4% | -15.1% | -6.05% | -9.45%
